IMPase Li inh = cell-permeable IMPase inhibitors with lithium potentiation. CHO-M1 cells, IP1 TR-FRET (IP-One), carbachol + lithium. Potency, µM (series often up to 59.4 µM), without a hit: at the highest dose activity, negative = IMPase inhibition, usual class: inhibitors. 0.35% of 210,000 active. AID 1457; active means well fitted curve in the direction sought with a large enough effect; inconclusive means small, poorly fitted or top-dose-only effect, or another doubt; inactive means no such curve, though single readings can be large; an effect the other way counts as inactive or inconclusive;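 further: IP1 builds up when IMPase is blocked and the TR-FRET signal falls; potency means the concentration at half of the fitted maximal effect; plate controls were basal vehicle for no effect and high inhibitor control for full effect; nearly all actives have a fitted effect of over 50% in size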
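CHO-M1, 2000 cells/well, 16–30 h culture; cpd + low Li+, 30 min 37C; lysis with d2-IP1/Eu-anti-IP1 Ab, 10 min RT; TR-FRET 665/620 ratio and 620 channel; AC50 via Hill.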
IMPase cell inh = IMPase inhibition in cells | P97697 | CHO-M1 cells, IP1 accumulation, HTRF TR-FRET ratio | 120,000 tested, under 10 active | AID 901 | inhibition (IP1 accumulation), % at 46.1 µM; active means well fitted curve in the direction sought with a large enough effect in the signal ratio, not every such curve was filed as active; inconclusive means small, poorly fitted or top-dose-only effect, or a change in a side signal; inactive means no such curve, though single readings can be large or run the other way; the % refers to the signal ratio;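 further: cells stimulated with carbachol in lithium chloride buffer; plate controls were DMSO basal wells for no effect and reference inhibitor wells for full effect; higher means more IMPase inhibition seen as more IP1 and lower FRET ratio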
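Elevated IP1 in lysates lowers TR-FRET signal (665/620 ratio and 620 channel reported). Cells were CHO-M1, given carbachol (50 uM as added) plus 50mM LiCl, pH 7.4, 30 min, 37C; compounds titrated up to 46 uM; AC50 by Hill equation.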
12-hLO inh = 12-hLO (ALOX12) enzyme inhibition | P18054 | purified 12-hLO, xylenol orange hydroperoxide absorbance | Potency, µM (top dose mostly 57.1 µM), for inactives: at the highest dose activity change, negative = inhibition, actives largely listed as inhibitors | 0.12% of 150,000 active; active means well fitted curve in the direction sought with a large enough effect; inconclusive means small, poorly fitted or top-dose-only effect, or another doubt; inactive means no such curve, though single readings can be large; an effect the other way counts as inactive or inconclusive; further: potency means the concentration at half of the fitted maximal effect; nearly all actives have a fitted effect of over 55% in size
Target sequence (P18054 whole entry, looked up): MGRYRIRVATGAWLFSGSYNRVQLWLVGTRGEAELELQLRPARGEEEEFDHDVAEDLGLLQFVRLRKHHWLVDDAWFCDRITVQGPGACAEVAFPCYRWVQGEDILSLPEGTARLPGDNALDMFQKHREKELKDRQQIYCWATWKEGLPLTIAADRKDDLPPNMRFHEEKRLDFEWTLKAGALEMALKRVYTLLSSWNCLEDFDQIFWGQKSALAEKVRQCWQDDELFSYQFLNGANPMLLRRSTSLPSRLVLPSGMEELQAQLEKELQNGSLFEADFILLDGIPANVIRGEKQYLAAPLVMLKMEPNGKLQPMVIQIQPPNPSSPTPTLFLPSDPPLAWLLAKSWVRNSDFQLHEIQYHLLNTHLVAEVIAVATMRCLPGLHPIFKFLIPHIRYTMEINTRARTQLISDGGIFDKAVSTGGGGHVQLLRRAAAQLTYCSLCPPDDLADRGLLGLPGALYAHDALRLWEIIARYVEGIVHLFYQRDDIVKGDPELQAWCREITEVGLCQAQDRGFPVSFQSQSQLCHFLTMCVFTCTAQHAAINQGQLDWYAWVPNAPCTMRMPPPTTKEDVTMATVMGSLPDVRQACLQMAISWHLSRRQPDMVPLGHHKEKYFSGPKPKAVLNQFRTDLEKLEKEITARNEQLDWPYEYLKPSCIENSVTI
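Purified human 12hLO (150 nM), preincubated 15 min with compound, then 40 uM arachidonic acid for 30 min, room temperature, Hepes pH 7.0 with 0.01% Triton X-100. Hydroperoxide detected by ferrous iron/xylenol orange; 573/405 nm absorbance ratio gives reaction progress.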
ALDH1A1 block = blocks purified human ALDH1A1 activity; P00352; Purified ALDH1A1, NADH fluorescence, propionaldehyde substrate; Potency, µM (highest dose often 75.3 µM), without a hit: at the highest dose activity, negative = inhibition, actives largely listed as inhibitors; 7.3% of 220,000 active; AID 1030;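 further: potency means the concentration at half of the fitted maximal effect; plate controls were no enzyme wells and a reference inhibitor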
PNC inhibitor = perinucleolar compartment assembly inhibition. 3.1% of 140,000 active. activity change (PNC), negative = inhibition, % at 10 µM. AID 2417. PC3M PTB-GFP, PNC prevalence imaging, 16 h; stronger effect = lower value;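 active means readout at or below -70, meaning at least 70% loss of cells showing the perinucleolar compartment, a nuclear body marking cancer cells; inconclusive means readout between -30 and a set limit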;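 further: plate controls were DMSO wells for no effect and camptothecin positive control wells for full effect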
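Read-out is percentage of cells bearing a perinucleolar compartment, from automated 20x imaging of fixed, Hoechst-stained PC3M PTB-GFP cells. Cells were seeded 4 h, then exposed 16 h to compound (23 nl of library stock) in duplicate plates.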
HPGD inh = HPGD (human) dehydrogenase inhibition. P15428. purified HPGD, NADH fluorescence kinetic, PGE2 substrate. Potency, µM, for the others: at the top dose activity change, negative = inhibition, most hits filed as inhibitors. 4.3% of 150,000 active. AID 894; further: potency means the concentration at half of the fitted maximal effect
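20 nM HPGD preincubated 15 min at room temperature with compound in 50 mM Tris-HCl pH 8, 0.01% Tween 20. Started with 1 mM NAD+ and 30 uM prostaglandin E2; NADH fluorescence (360/450 nm) read 5 times over 30-s intervals, last minus first.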
The depositor's hits bear a star; ? = inconclusive; . = no result given; ! = not confirmed by another sample; [ ] = dose if it differs, or a comment. The list is not random: actives were taken first. Their share in the collection is about 11%. Unless noted, the call rests on the fitted dose curve; in most records, active means well fitted inhibition curve with a large enough effect (not every such curve was filed as active); inconclusive means small, poorly fitted or top-dose-only effect, or another doubt; inactive means no such curve, though single readings can be large or run the other way. Unless noted, on the % scale 0 is the no-effect control and ±100 the full control effect.

SMILES	IMPase Li inh	IMPase cell inh	12-hLO inh	ALDH1A1 block	PNC inhibitor	HPGD inh
Oc1ccc2c3c1O[C@H]1c4c(c5ccccc5n4Cc4ccccc4)C[C@@]4(O)C(C2)N(CC2CC2)CC[C@]314	39%	.	.	5%	.	.
CC(=O)OC(C)(C)/C=C/C(=O)[C@](C)(O)[C@H]1[C@H](O)C[C@@]2(C)[C@@H]3CC=C4[C@H](C[C@H](O)C(=O)C4(C)C)[C@]3(C)C(=O)C[C@]12C	-2%	.	-1%	1%	-115*	-11%
O=C(O)CSCC(=O)O	-3%	.	-4%[11.4 µM]	1%[13.5 µM]	.	-8%
COc1ccc(C(=O)c2c(C)n(CCN3CCOCC3)c3cc(I)ccc23)cc1	32%	3	-3%	5µM*	.	-9%
O=C(CCn1c(=O)oc2ccccc21)N1CCN(C(c2ccccc2)c2ccccc2)CC1	13%[38.3 µM]	13	-6%	18µM*	?	-19%
O=[As](O)(O)c1ccc(N=Nc2ccc([As](=O)(O)O)cc2)cc1	-8%	.	1%[11.4 µM]	-4%[13.5 µM]	.	-5%
C[C@@]12CC[C@H]3[C@@H](CC[C@@H]4C[C@H](O)CC[C@]43C)[C@H]1CC[C@H]2O	.	3	-4%	.	.	.
CC(=NCCN1CCOCC1)c1c(O)n(Cc2ccccc2)c(=O)[nH]c1=O	-8%[38.3 µM]	1	9%	?	34	?
Cc1cc(C)cc(-n2c(C)cc(/C=C3\C(=O)NC(=O)N(C)C3=O)c2C)c1	8%	.	-4%	12%	-13	-3%
CC(C)C(=O)c1cn(Cc2ccccc2C#N)c2ccccc12	31%[38.3 µM]	2	-9%	7%	65	-3%
COc1ccc(CN2CCN(C(=O)Cc3ccccc3)CC2)c(OC)c1	1%	.	1%	18µM*	11	-2%
CCCCCCCCC(=O)NCc1ccc(O)c(OC)c1	24%	3	0%	-3%	.	-5%
O=C1NC(=O)N(c2cccc(Cl)c2)C(=O)/C1=C\c1ccc(Sc2nc3ccccc3[nH]2)o1	-4%	-20	?	22µM*	1	7.9µM*
CN(C)CS/C(N)=N/[C@H](O)C(Cl)(Cl)Cl	-4%	.	-7%[11.4 µM]	3.2µM*	.	-10%
COc1cc2c(cc1OC)C(C(=O)NCCC(C)C)C1CCCCN1C2=O (configuration not stated)	12%	1	-2%	?	-119*	-28%
C[C@@H]1CC[C@@H]2N(C1)C[C@H]1[C@@](O)([C@H](O)C[C@]3(O)[C@H]4CC[C@H]5[C@]6(O)O[C@]4(C[C@]13O)[C@@]5(C)CC[C@@H]6O)[C@@]2(C)O	-7%	.	-2%[11.4 µM]	13%[13.5 µM]	.	-7%
Cc1cc[c]([Sb]2[O]C([C@H](O)[C@H](O)C(=O)O)[C@@H](CO)[O]2)cc1 (some centres not stated)	-3%	.	.	3%[13.5 µM]	.	1%
Cc1cccc(N2C(=O)NC(=O)/C(=C\c3cnc(-c4ccccc4)nc3)C2=O)c1	6%	7	-11%	11µM*	58	25µM*
COc1cccc(C(=O)N2CCN(Cc3ccccn3)CC2)c1OC	0%[38.3 µM]	7	-12%	7.1µM*	?	-10%
CC1CCN(CC(=O)c2ccccc2Cl)CC1	9%	1	-1%	?	?	-6%
C=CCn1c(O)c(C(CC)=NC(C)c2ccccc2)c(=O)[nH]c1=O (configuration not stated)	-18%[38.3 µM]	5	-3%	?	-94*	-15%
CCCCn1c(O)c(C(CC)=NCc2cccnc2)c(=O)[nH]c1=O	27%[38.3 µM]	-3	-1%	2%	13	-15%
CC(=O)N1CCN(c2ccc(OCC3CO[C@@](Cn4ccnc4)(c4ccc(Cl)cc4Cl)O3)cc2)CC1 (some centres not stated)	19%	.	-6%	0%	.	-2%
O=C1CC2(CCCC2)CC(=O)N1CCCCN1CCN(c2ncccn2)CC1	14%	3	-5%	3.5µM*	0	5%
Cc1c(C(=O)N2CCC3(CC2)OCCO3)oc2ccc(S(=O)(=O)N3CCOCC3)cc12	2%	5	2%	?	46	-9%
C[C@@H]1CC[C@H]2[C@@H](C)C(=O)O[C@@H]3OC4(C)CC[C@@H]1[C@]32OO4	-1%	.	-6%[0.00818 µM]	25µM*	.	-8%
O=[N+]([O-])c1ccc(N2CCNCC2)cc1NCc1ccco1	25%	.	-4%	28µM*	-6	-19%
O=C(c1cc2c(s1)-c1ccccc1OC2)N1CCC2(CC1)OCCO2	-2%	-1	-2%	?	-28	?
CCOc1ccc(N2C(=O)NC(=O)/C(=C\c3ccc(N4CCOCC4)cc3C)C2=O)cc1	4%	.	.	?	.	.

Bioassay records deposited in PubChem by National Center for Advancing Translational Sciences (NCATS).
